Source: PubChem BioAssay (Johns Hopkins Ion Channel Center)
The list is not random: actives were taken first. Their share in the collection is about 2.4%.
CHT allo act = CHT positive allosteric modulators, primary screen, cell-based, membrane potential dye, choline EC20. hit rate 0.49% among 310,000. CHT-expressing cells; stronger effect = higher value; LV-AA mutant CHT in HEK293 cells. High affinity choline transporter 1 (Homo sapiens), Q9GZV3. AID 488977, 2010. B-score at 10 µM;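 active means initial fluorescence not abnormally high and integrated response B-score, plate-corrected, over 3 SD above library mean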
Target sequence (Q9GZV3 whole entry, looked up): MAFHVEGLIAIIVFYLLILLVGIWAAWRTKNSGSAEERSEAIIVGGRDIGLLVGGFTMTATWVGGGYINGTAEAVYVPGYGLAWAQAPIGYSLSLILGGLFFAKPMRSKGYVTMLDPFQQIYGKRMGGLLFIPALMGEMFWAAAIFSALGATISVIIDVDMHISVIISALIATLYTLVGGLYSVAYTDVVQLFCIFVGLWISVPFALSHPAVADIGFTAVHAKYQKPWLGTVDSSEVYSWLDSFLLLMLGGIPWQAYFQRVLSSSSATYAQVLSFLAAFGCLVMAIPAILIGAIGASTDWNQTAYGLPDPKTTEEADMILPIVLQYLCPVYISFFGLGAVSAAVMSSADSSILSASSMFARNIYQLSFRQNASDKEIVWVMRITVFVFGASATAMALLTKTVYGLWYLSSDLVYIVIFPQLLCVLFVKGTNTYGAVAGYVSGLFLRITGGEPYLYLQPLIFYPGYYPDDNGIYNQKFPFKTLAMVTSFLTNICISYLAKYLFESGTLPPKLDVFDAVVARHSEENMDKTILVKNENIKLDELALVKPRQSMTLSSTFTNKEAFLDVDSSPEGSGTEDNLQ
TMEM16A act = TMEM16A chloride channel activators or potentiators, primary screen, cell-based, HTS | B-score at 10 µM | hit rate 0.3% among 340,000 | HEK293 TMEM16A/YFP-H148Q/I152L, iodide quench fluorescence; stronger effect = lower value;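 active means fluorescence-ratio B-score plate-corrected deviation score at least 3 library SD below zero, with starting fluorescence score within 5 deviations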;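 further: channel opened by trigger with iodide after compound preincubation; score built on the fluorescence ratio of max minus min over baseline; more negative score means more quench and so TMEM16A activation or potentiation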
CHT inh = inhibitors of human choline transporter CHT. CHT-expressing cells, membrane potential dye, choline response; stronger effect = lower value. B-score at 10 µM. hit rate 0.86% among 310,000;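 active means B-score over 3 SD under the library average, and starting fluorescence ratio not unusually high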;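 further: choline stimulus applied at its EC90 after an EC20 pre-addition; B-score computed on integrated fluorescence ratio after choline addition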
TMEM16A inh = TMEM16A chloride channel inhibitors, primary screen, cell-based, HTS. HEK293 TMEM16A/YFP iodide influx fluorescence, ionomycin. Anoctamin-1 (Mus musculus), Q8BHY3. normalized B-score (activity score, 25-100; higher = stronger inhibition) at 10 µM. AID 588511, 2011. hit rate 1.2% among 310,000;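 active means ratio plate-corrected score three or more library SD toward inhibition, starting fluorescence score within five deviations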;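 further: score derived from kinetic fluorescence span divided by baseline fluorescence per well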
Hits are given with their value; . = inactive; / = no result shown.

SMILES	CHT allo act	TMEM16A act	CHT inh	TMEM16A inh
Nc1nc(Nc2ccc(Cl)cc2)nc2ccccc12	.	.	-8.3	.
COc1ccc(NC(=S)NNC(=S)Nc2cccc(C(F)(F)F)c2)cc1	.	-6.72	.	.
COc1ccccc1NS(=O)(=O)c1cc(C(=O)NCCC(C)C)ccc1F	.	-9.48	.	.
CCN1CCN(c2cc(C)c3cc(NC(=S)N4CCN(c5ccc(F)cc5)CC4)ccc3n2)CC1	.	.	.	.
O=C(c1cccs1)c1cn(CC(=O)N2CCc3ccccc3C2)c2ccccc12	.	.	.	.
COc1ccc(/C=C(\NC(=O)c2ccc(OC)cc2)C(=O)Nc2cccc(C(=O)O)c2)cc1	.	.	.	.
CCc1cc(C(=O)Nc2ccc(OC)nc2)sc1C	.	-5.1	.	.
CCN(CC)CCSc1nc2ccccc2c(=S)n1-c1ccccc1	6.61	/	.	.
Nc1nc(Sc2ccc([N+](=O)[O-])c3nonc23)c2[nH]cnc2n1	/	-6	/	/
COc1ccccc1C(=O)OCC(=O)N1CCC(Cc2ccccc2)CC1	/	.	/	/
O=C(COc1coc(CN2CCN(c3ccc(F)cc3)CC2)cc1=O)NC1CCCCC1	/	.	/	/
Cc1nn(-c2ccccc2)c(Cl)c1/C=N/Nc1nc2ccccc2[nH]1	.	-7.34	.	.
CC1(C)CC(=O)C(C(c2ccncc2)C2C(=O)CC(C)(C)CC2=O)C(=O)C1	.	-14	.	.
C=CCc1c(C)nc(C)nc1N/N=C/c1ccc([N+](=O)[O-])cc1	.	.	.	.
Cc1ccc(SC/C(O)=C(\C#N)c2nc3ccccc3s2)cc1	.	.	.	25
CC(C)C(=O)c1cc2c(cc1NC(=O)Nc1cccc3ccccc13)OCCO2	.	/	.	.
CCOC(=O)C1=C(SCC(=O)Nc2ccccc2)NC(=O)C(C#N)C12CCCCC2 (stereo not given)	.	-31.3	.	.
Cc1ccc(F)cc1NC(=O)N1CCN(c2ccnc3cc(Cl)ccc23)CC1	.	.	.	.
O=C(N1CCCCCC1)N1CCN(S(=O)(=O)c2cccc([N+](=O)[O-])c2)CC1	.	.	.	.
Nc1ccccc1-c1nc2ccccc2[nH]1	.	.	.	.
COc1cccc(OCC(=O)NNC(=S)Nc2ccc(Cl)cc2Cl)c1	.	.	.	100
COC(=O)C1(CC2CC(c3ccccc3)=NO2)CCN(C(=O)OC(C)(C)C)CC1 (stereo not given)	.	.	.	25
Cc1nn(-c2ccc(C(=O)N3CCN(S(=O)(=O)c4ccccc4C(F)(F)F)CC3)cc2)c(C)c1Cl	/	-5.8	/	/
Cc1cccc(NC(=O)CNC(=O)c2ccco2)n1	.	.	.	.
CCCc1nc2c(=O)[nH]c3ccccc3c2o1	.	.	.	.
SMILES	CHT allo act	TMEM16A act	CHT inh	TMEM16A inh
Cc1cccc(C(=O)N(CCc2ccccc2)Cc2ccccc2)c1[N+](=O)[O-]	.	.	.	.
C[C@@H]1C=C(C(=O)N2CCN(Cc3ccc4c(c3)OCO4)CC2)O[C@H](OCCCCO)C1	.	.	.	.
CCNS(=O)(=O)c1ccc(CCC(=O)NCCc2ccc(OC)cc2)cc1	.	.	.	.
COc1ccc(C(=O)NC2CCN(C(=S)Nc3cccc(C)c3)CC2)cc1	.	.	.	.
O=C(COc1ccccc1Br)N1CCN(C(=O)c2cccs2)CC1	/	.	/	/
Cc1cc(C)nc(NS(=O)(=O)c2ccc(N3C(=O)c4ccccc4C3=O)cc2)n1	.	.	.	.
O=C(O)CCC1c2cc3c4cc2OC2Oc5cc6c(cc51)C(CCC(=O)O)c1cc5c7cc1OC(O6)c1cc6cc(c1)Oc1cc(cc(C(=O)O)c1)Oc1cc8cc(c1)C(Oc1cc(c(cc1C5CCC(=O)O)C3CCC(=O)O)OC(O4)c1cc(cc(c1)Oc1cc(cc(C(=O)O)c1)O8)Oc1cc(cc(C(=O)O)c1)Oc1cc(cc2c1)Oc1cc(cc(C(=O)O)c1)O6)O7 (stereo not given)	.	/	.	25
Cc1cc(C)c2c(=O)n(CC(=O)NCCCN3CCOCC3)sc2n1	.	.	.	.
Cc1cc(NCCCn2ccnc2)n2nc(C)c(-c3ccc(Cl)cc3)c2n1	.	.	-5.1	.
COc1cc2c(cc1OC)C(c1ccc(-c3ccccc3Cl)o1)=NCC2	6.6	.	.	.
CC(C)(C)OC(=O)NCCCCCc1cn([C@@H](CO)C(=O)NCCCCCCCCCCC(=O)N2CCN(C(=O)OC(C)(C)C)CC2)nn1	.	.	.	100
O=C(Nc1ccccc1)Nc1ccncc1	.	.	.	.
